Tested on: RARg:RXRa (NR concentration 270 nM, RXRa partner concentration 90 nM)
Test: PBM binding z-score (relative to random genomic background probes); higher = stronger binding; sequences stand for … in GC…GCGATTGACAGCGTAGAATGAAGG
Procedure, shortened: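 The probes on custom Agilent 4×180K protein-binding microarrays were double-stranded, with 34-nt variable regions bearing direct-repeat seeds, single-nucleotide variants, half-site ablations and random human genomic background sequences. Incubation lasted 1 h with ligand-free nuclear receptor dimers in PBS pH 7.4, 2% milk, 0.02% Triton X-100, 1 mM DTT, 0.2 mg/mL BSA and 0.4 mg/ml salmon testes DNA. Antibodies against each partner (one per run) detected bound dimers, and fluorescence scans were regression-normalized. Binding z-scores take the random background probes as reference.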

Sequence	PBM binding z-score
TCTCGGAGGACACGAAAGGCCAGAGCTCGACATC	0.946
TGTCAAAGTTCAAAGGTAACGGAAGTATCCACAC	6.56
GCTGCTAGATCAGGTTGGTCAGCTAACGGGTACG	-0.607
TCATATAGGTAAATCCTAGGTGAAAGTCCGATCT	0.491
GCTTACGGGTCAAAGGCTATAGCATGAATAGAAT	4.79
TCAAGTAGGTTAGGGGCATTCAGAATGGCGTCGA	0.789
ATCTCAAGGTAACAAGTTCAGTGAAAGAGAGGAC	1.79
CCGACTGGGGCAGAAAGGTTACTATACCATCCGG	1.26
CTCGAAAGGTCGTGCTCAGGTGCGTATACCAAAC	4.1
CCGACTGGGGCATAAGGGTACCATAAGCCAGCCC	0.401
TGTCAAAGTTGAAAGGTAACGTAAGTATCCACAC	2.23
TCGAGTAGGTAAGGGGCATTCAGAATGGCGTCGA	-0.117
CCTACTGGGCCATTCAGAGGTCATTGGTCATATG	4.18
CAAACTAGGTCAAAGTCAAAGTCGGTTTGTGCCA	3.87
CAAACTAGGTCAAGAGGTCAACGTCCGCTTCCCG	7.92
CATACAGGGTCAGCTAGGCCAGAGTCGGGACGGC	4.42
GCTTGTATATCAAGGTTAAGAAAGACTAAGCTAA	0.526
ATATGTAGGTTAGCGGGTCATTCAGTTTGCGCAT	2.83
CGTCCAAGGTCGATGCTAGGTCAGTGAAAGCATT	4.58
GCAGACAGGTGAAACGCAGGTTACTCAGGGTGGC	2.09

Sequence	PBM binding z-score
CGTCCAAGGTCATAGTAGGTCAGTGAAGACAGAT	6.11
ATCTCTAGGTAAGACTCAGTTCTGTGAAGAACGC	-0.271
TCTCCTAGGTCAACGATGGTCAGCTAATCTGCTA	4.5
GGAATGAGGGCATTCGAGTTGATAGCATGGCGAT	1.15
GGAACGAGGGCAAGTTGAGAGCAGAGTTTGATGG	1.77
TCTTGTAAATCAACAGGAGGTTAAGAAAGATCGA	0.681
CTACCAAGGTGAACAAGATCGTTGATTACTATTC	0.951
ATCTGTAGGTAACAAGTTCAGTGAAAGAGAGGAC	1.44
CCGAGCAGGTTATGGGGCATTCAGGCAACGGTGA	0.387
GGAACGTGGGCAAGTTGATAGCAGAGTTTGATGG	-0.487
TCGGGTAGGTTAGGGGCATTCAGAATGGCGTCGA	1.07
ACTGGGAGGACAAAGGTCAGAGCTACGCCAGTGA	6.22
CGTCCAAGGTCTATGCTAGGTCAGTGAAAGCATT	1.52
TCGAGAAGGTTACCAATGGGGCATTCAGCTTTCT	3.02
GCATATAGGTAATACAAGCTGAAAGTCCGATTGT	0.165
TCTTGTAGATCAACAAGAGGTTAAGAAAGATCGA	1.56
ACTAGCAGGCCATGGGTCACTCAAGATTAGTCCG	1.88
CGAACTAGGTAAGAACAGGACAGTGAAGGATGAT	0.0419
ACTAGTTCGTCAGCTGAGGTCACACACAATTCGG	4.08
TAGCCTGGGTCATTGGGCCAGTATAGTACGCATC	3.67
